Among the test systems are SR leukemia; RPMI-8226 leukemia; OVCAR-8 ovarian; OVCAR-5 ovarian; OVCAR-4 ovarian; SK-OV-3 ovarian; IGROV1 ovarian; OVCAR-3 ovarian; HS 578T breast; NCI/ADR-RES ovarian; T-47D breast; BT-549 breast; MDA-MB-435 melanoma; SW-620 colon; MCF7 breast; HCT-116 colon; HCC-2998 colon; KM12 colon; MDA-MB-468 breast.
What all share (test): NCI-60 one-dose screen, 48 h (100 = growth as untreated, 0 = no growth, -100 = all killed)
Details in all cases: 10 µM unless noted

About 83,000 compounds went through this panel and 20% of them were active in at least one assay; those are over-represented in the sample as a whole.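 Compound tested at a single concentration for 48 hours in 96-well plates; a percent growth value below 10 was scored as active.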 Unmarked numbers belong to inactive results. Active and inactive are the calls of the source.

On to `O=C(COc1ccc(NC(=O)Nc2ccc(Cl)cc2)cc1)N/N=C/c1ccccc1`, for which the growth in the assay with SR leukemia was 6.18% (active); with RPMI-8226 leukemia, -23.5% (active); in the assay with OVCAR-8 ovarian, -49% (active); with OVCAR-5 ovarian, -9.58% (active); in the assay with OVCAR-4 ovarian, -51.9% (active); in the assay on SK-OV-3 ovarian, -60.2% (active). The growth in the assay on IGROV1 ovarian was -57.3% (active); with OVCAR-3 ovarian, -76.9% (active); in the assay on HS 578T breast it was -36.9% (active); in the assay with NCI/ADR-RES ovarian, -10.9% (active); in the assay on T-47D breast, -81.6% (active); with BT-549 breast, -51.4% (active). In addition, the growth in the assay on MDA-MB-435 melanoma was -88.5% (active); with SW-620 colon it was -75.2% (active); with MCF7 breast it was -78.6% (active); in the assay on HCT-116 colon, -40% (active); in the assay with HCC-2998 colon it was -77.4% (active); in the assay with KM12 colon, -70.3% (active). Moreover, in the assay with MDA-MB-468 breast, the growth is -94.4% (active).
For `CCN(CC)c1ccnc(CNCCSC(c2ccccc2)(c2ccccc2)c2ccc(OC)cc2)c1`, the growth with SR leukemia was -49.4% (active); in the assay with RPMI-8226 leukemia it was -55.9% (active); in the assay on OVCAR-8 ovarian, -78.6% (active); with OVCAR-5 ovarian, -11.9% (active); with OVCAR-4 ovarian, 14.1%; with SK-OV-3 ovarian, -8.81% (active). Further, the growth with IGROV1 ovarian is -2.91% (active); in the assay on OVCAR-3 ovarian, -43% (active); in the assay on HS 578T breast it was -33.2% (active); in the assay with NCI/ADR-RES ovarian it was -64.5% (active); in the assay on T-47D breast, -15.8% (active); in the assay on BT-549 breast it was -25.4% (active). Also, the growth is -63.8% (active) in the assay with MDA-MB-435 melanoma; -66.6% (active) in the assay with SW-620 colon; -50.8% (active) in the assay with MCF7 breast; -78.6% (active) in the assay on HCT-116 colon; -80.5% (active) with HCC-2998 colon; -49.8% (active) in the assay with KM12 colon. In the assay with MDA-MB-468 breast, the growth was -64.1% (active).
In the case of `O=C1CCCc2cc(OCC(=O)N3CCCCC3)ccc2N1`, the growth is 104% in the assay on SR leukemia; 101% in the assay on RPMI-8226 leukemia; 104% in the assay with OVCAR-8 ovarian; 123% in the assay with OVCAR-5 ovarian; 103% in the assay with OVCAR-4 ovarian; 111% with SK-OV-3 ovarian. The growth with IGROV1 ovarian was 121%; in the assay with OVCAR-3 ovarian it was 110%; in the assay on HS 578T breast it was 105%; in the assay on NCI/ADR-RES ovarian, 109%; in the assay on T-47D breast, 108%; with BT-549 breast, 126%. In addition, the growth with MDA-MB-435 melanoma is 108%; with SW-620 colon, 106%; in the assay on MCF7 breast it was 94%; with HCT-116 colon it was 114%; in the assay with HCC-2998 colon it was 122%; in the assay on KM12 colon it was 108%. Further, the growth in the assay on MDA-MB-468 breast was 107%.
Regarding `CN(C)c1nc(NCCNS(=O)(=O)c2ccc(C3=Nc4c(N)nc(N)nc4NC(c4ccccc4)C3)cc2)nc(Nc2ccc(F)cc2)n1` (stereo not drawn), the growth in the assay with SR leukemia is 1.17% (active); with RPMI-8226 leukemia, 4.93% (active); in the assay with OVCAR-8 ovarian, 42.3%; in the assay on OVCAR-5 ovarian, 75.3%; in the assay with OVCAR-4 ovarian, 38.9%; in the assay on SK-OV-3 ovarian it was 80.7%. Further, the growth is 32.1% in the assay on IGROV1 ovarian; 45.2% with OVCAR-3 ovarian; 46.3% in the assay on HS 578T breast; 92.9% in the assay with NCI/ADR-RES ovarian; 39.8% with T-47D breast; 29.1% in the assay with BT-549 breast. Also, the growth in the assay with MDA-MB-435 melanoma is 41.6%; in the assay with SW-620 colon, 49.9%; in the assay on MCF7 breast, 17.3%; with HCT-116 colon it was 32.7%; in the assay with HCC-2998 colon, 31.9%; in the assay with KM12 colon it was 33.8%. For the same compound, the growth in the assay with MDA-MB-468 breast was -35.8% (active).
Regarding `CCCCSc1nc(NCCc2c[nH]c3ccccc23)c(C#N)c(-c2ccccc2)n1`, the growth in the assay with SR leukemia was 2.16% (active); with RPMI-8226 leukemia it was 14.1%; in the assay on OVCAR-8 ovarian it was 49.2%; in the assay with OVCAR-5 ovarian, 82.7%; in the assay with OVCAR-4 ovarian it was 62.2%; in the assay with SK-OV-3 ovarian it was 76.6%. The growth in the assay on IGROV1 ovarian was 96%; with OVCAR-3 ovarian, 55.9%; in the assay with HS 578T breast, 39.6%; in the assay with NCI/ADR-RES ovarian it was 22.9%; in the assay with T-47D breast, -0.0859% (active); in the assay on BT-549 breast, 70.2%. In addition, the growth was 49.2% in the assay with MDA-MB-435 melanoma; 4.59% (active) in the assay with SW-620 colon; 3.23% (active) in the assay with MCF7 breast; 4.22% (active) with HCT-116 colon; 16.3% in the assay on HCC-2998 colon; 7.79% (active) in the assay on KM12 colon. Besides, in the assay on MDA-MB-468 breast, the growth is 3.04% (active).
On to `C#CCOc1cc(N(CC)CC)ccc1C(C(=O)NC(C)(C)C)N(C(=O)C1CCc2cc(F)ccc2O1)c1ccccc1F` (stereo not drawn), for which the growth is 16.3% in the assay with SR leukemia; 18% in the assay on RPMI-8226 leukemia; 31.7% with OVCAR-8 ovarian; 57.7% with OVCAR-5 ovarian; 43.4% in the assay on OVCAR-4 ovarian; 39.6% in the assay on SK-OV-3 ovarian. For the same compound, the growth is 54% in the assay with IGROV1 ovarian; 33.1% in the assay with OVCAR-3 ovarian; 68.7% in the assay on HS 578T breast; 42.5% in the assay with NCI/ADR-RES ovarian; 30.2% with T-47D breast; 40.3% in the assay on BT-549 breast. The growth with MDA-MB-435 melanoma was 35.9%; with SW-620 colon it was 42.1%; with MCF7 breast it was 16.6%; in the assay on HCT-116 colon, 20.5%; in the assay on HCC-2998 colon it was 73.2%; with KM12 colon it was 18.8%. In the assay on MDA-MB-468 breast, the growth is 25.5%.
Consider `C=C1CC[C@@H]2[C@]3(C)COC(c4ccco4)O[C@@H]3CC[C@@]2(C)[C@@H]1C/C=C1/C(=O)OCC1OC(C)=O` (stereo partly drawn), for which the growth in the assay with SR leukemia is -21% (active); with RPMI-8226 leukemia, -30.9% (active); in the assay with OVCAR-8 ovarian, -8.73% (active); in the assay with OVCAR-5 ovarian, 35.8%; in the assay with OVCAR-4 ovarian, 48.2%; in the assay with SK-OV-3 ovarian, 105%. Besides, the growth with IGROV1 ovarian is 9.51% (active); with OVCAR-3 ovarian, -28.9% (active); in the assay on HS 578T breast it was 66.8%; in the assay on NCI/ADR-RES ovarian it was 8.21% (active); with T-47D breast, 45.5%; with BT-549 breast, -4.43% (active). For the same compound, the growth in the assay on MDA-MB-435 melanoma was 31.9%; in the assay on SW-620 colon, -8.09% (active); with MCF7 breast, 13.4%; in the assay on HCT-116 colon it was -52% (active); with HCC-2998 colon, 31.8%; in the assay on KM12 colon it was 52.4%. Further, the growth in the assay with MDA-MB-468 breast is -2.37% (active).

The record behind these values is PubChem BioAssay (NCI).
